# Reference: PubChem BioAssay AID504373 (National Center for Advancing Translational Sciences (NCATS), 2011)
# Records with an inconclusive call do not appear. The source made the active and inactive calls.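 Rule for the calls: active = fewer circulating green fluorescent tagged thrombocytes in treated fish, with no visible harm to the embryos; inconclusive = compound visibly harmful to the embryos; inactive = no drop in circulating tagged thrombocytes.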
# Assay: qHTS Assay for Compounds Blocking the Interaction Between CBF-beta and RUNX1 for the Treatment of Acute Myeloid Leukemia: Zebrafish assay for Hematopoiesis, SAR for Probe
# Conditions: GFP-cd41 zebrafish embryos, microscopy, 5 days, stronger effect = lower value
# Description: NIH Chemical Genomics Center [NCGC] NIH Molecular Libraries Probe Production centers Network [MLPCN] MLPCN Grant: X01MH083259-01 Assay Submitter (PI): Paul Liu NCGC Assay Overview: Core Binding Factor (CBF) abnormalities are associated with 20-25% of all acute myeloid leukemias (AML), of which 5-10% are further sub classified as acute myelomonocytic leukemia with eosinophilia, also known as M4Eo in the FAB classification scheme. This subtype of leukemia is usually associated with chromosome 16 inversion (p13:q22). Chromosome 16 inversion results in formation of the fusion oncogene CBFB-MYH11, which encodes the fusion protein CBF-beta-SMMHC. […] It has been hypothesized that the interference of CBF-beta and RUNX1 binding could have therapeutic implications for patients with CBF mediated leukemias. We developed a CBF-beta and RUNX1 binding assay in AlphaScreenTM format and optimized it for high throughput screening to search for inhibitors. The goal of this project is to screen MLPCN's compound collection (MLSMR) for identifying the inhibitors of the interaction between CBF-beta and RUNX1 proteins as research probes. If these probes work well in the animal models, the ultimate goal of this project is to development a new drug treatment for this disease. […] These fish contain a genomic modulation where GFP has been fused to cd41, a marker for thrombocytes, and thus circulating thrombocytes can be easily imaged in anesthetized fish.
# Assay protocol: GFP-cd41 zebrafish were kindly provided by the Liu lab. Zebrafish embryos were incubated with compound (<0.1% DMSO final) at 48 hours post fertilization, for 5 days. Embryos were manually scored under a microscope with GFP illumination for circulating GFP-tagged thrombocytes. Keywords: MLSMR, MLPCN, NIH Roadmap, qHTS, NCGC, Core binding factor, CBF, CBF-beta, Acute myeloid leukemia
SMILES,fish with circulating GFP thrombocytes (at 25 µM),fish with circulating GFP thrombocytes (at 50 uM) [%]
CN1C(=O)CN=C(c2ccc[nH]2)c2cc(Cl)ccc21 (tested in a mixture with another compound),29.2% (active),0
CCN(CC)CCN1C(=O)CN=C(c2ccc[nH]2)c2cc(Cl)ccc21,45.8% (active),70.8
CCN(CC)CCN1C(=O)CN=C(c2ccccn2)c2cc(Cl)ccc21,66.7% (active),66.7
